# From PubChem BioAssay (NCATS)
# Results filed as inconclusive are left out. Where a call stands in place of a potency, no number is given. The source made the active and inactive calls. Calls follow the shape of the dose curve; as a rule, active = well fitted curve in the direction sought with a large enough effect; inconclusive = small, poorly fitted or top-dose-only effect, or another doubt; inactive = no such curve, though single readings can be large; an effect the other way counts as inactive or inconclusive.
# Assay: qHTS of pediatric cancer cell lines to identify multiple opportunities for drug repurposing: Confirmatory screen for LAN-5 cells (AID 1347113); also: nearly all actives have a fitted effect of over 65% in size
# Conditions: LAN-5 neuroblastoma cell viability; series mostly up to 45.9 µM
# How it was run: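 Cells (500-1,000/well) rested 5 h, then received compounds for 48 h; metabolically active cells were measured by CellTiter-Glo luminescence. Final concentrations spanned up to 46 µM (MIPE, 11-point) or 0.59 nM-46 µM (NPC, 8-point) in primary screens, 11-point in follow-ups.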
# Potency is read from the fitted curve at half-maximal effect.
row,Structure (SMILES),Potency
1,NC(N)=NC(=O)c1nc(Cl)c(N)nc1N,inactive
2,COc1ccc(-c2oc3cc(OC)ccc3c2C(=O)c2ccc(C#N)cc2)cc1,inactive
3,CCC(C)(C)C(=O)O[C@H]1C[C@@H](C)C=C2C=C[C@H](C)[C@H](CC[C@@H]3C[C@@H](O)CC(=O)O3)[C@H]21,inactive
4,Cc1oncc1C(=O)Nc1ccc(C(F)(F)F)cc1,inactive
5,CCC(C)n1ncn(-c2ccc(N3CCN(c4ccc(OC[C@H]5CO[C@](Cn6cncn6)(c6ccc(Cl)cc6Cl)O5)cc4)CC3)cc2)c1=O (some centres undefined),inactive
6,C[C@]1(c2nc3c(C(N)=O)cccc3[nH]2)CCCN1,inactive
7,COc1ccc(-c2ccc3c(N4CCOC[C@H]4C)nc(N4CCOC[C@H]4C)nc3n2)cc1CO,0.293 µM (active)
8,CCN(CC)CCCC(C)Nc1ccnc2cc(Cl)ccc12 (centres undefined),inactive
9,CS(=O)(=O)c1ccc(C(=O)Nc2ccc(Cl)c(-c3ccccn3)c2)c(Cl)c1,inactive
10,Cc1c(CN2CCN(C(=O)C(C)C)CC2)sc2c(N3CCOCC3)nc(-c3cnc(N)nc3)nc12,0.737 µM (active)
11,Cc1cn[nH]c1,inactive
12,Cc1c(C)c2c(c(C)c1O)CCC(C)(COc1ccc(CC3SC(=O)NC3=O)cc1)O2 (centres undefined),inactive
13,CN(C)c1ccc(C2Nc3ccc4ccccc4c3C3=C2C(=O)CC(C)(C)C3)cc1Br (centres undefined),inactive
14,Cn1cnc2c(F)c(Nc3ccc(Br)cc3Cl)c(C(=O)NOCCO)cc21,inactive
15,NCCCC(N)(C(=O)O)C(F)F (centres undefined),inactive
16,COCC(=O)NCC=Cc1ccc2ncnc(Nc3ccc(Oc4ccc(C)nc4)c(C)c3)c2c1,42.7 µM (active)
17,NC(=O)c1ccc(I)c([N+](=O)[O-])c1,inactive
18,Nc1nc2[nH]cc(CCc3ccc(C(=O)N[C@@H](CCC(=O)O)C(=O)O)cc3)c2c(=O)[nH]1,inactive
19,Oc1cccc(-c2nc(N3CCOCC3)c3oc4ncccc4c3n2)c1,0.537 µM (active)
20,Nc1nc2c(ncn2COCCO)c(=O)[nH]1,inactive
21,OC(CN1CCC(Cc2ccc(F)cc2)CC1)c1ccc(Cl)cc1 (centres undefined),inactive
22,CCOc1ccn(-c2ccc(F)cc2)c(=O)c1C(=O)Nc1ccc(Oc2ccnc(N)c2Cl)c(F)c1,inactive
23,O=NN(CCCl)C(=O)NCCCl,inactive
24,CC(C=CC1=C(C)CCCC1(C)C)=CC=CC(C)=CC(=O)O,inactive
25,CNCc1ccc(-c2[nH]c3cc(F)cc4c3c2CCNC4=O)cc1,inactive

# Assay: qHTS of pediatric cancer cell lines to identify multiple opportunities for drug repurposing: Confirmatory screen for DAOY cells (AID 1347114); also: nearly all actives have a fitted effect of over 65% in size
# Conditions: DAOY medulloblastoma cells viability, cytotoxicity qHTS; series mostly up to 45.9 µM
# How it was run: (§1)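 Viability measured as metabolically active cells via CellTiter-Glo luminescence following 48 hours of compound exposure, 11-point dilutions in confirmatory testing. 500-1,000 cells/well plated 5 hours before dosing; controls were DMSO and 2.3 µM bortezomib.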
row,Structure (SMILES),Potency
1,NC(N)=NC(=O)c1nc(Cl)c(N)nc1N,inactive
2,COc1ccc(-c2oc3cc(OC)ccc3c2C(=O)c2ccc(C#N)cc2)cc1,inactive
3,CCC(C)(C)C(=O)O[C@H]1C[C@@H](C)C=C2C=C[C@H](C)[C@H](CC[C@@H]3C[C@@H](O)CC(=O)O3)[C@H]21,5.85 µM (active)
4,Cc1oncc1C(=O)Nc1ccc(C(F)(F)F)cc1,inactive
5,O=C(NOC[C@H](O)CO)c1ccc(F)c(F)c1Nc1ccc(I)cc1F,inactive
6,CN1CCN(CCCN2c3ccccc3Sc3ccc(C(F)(F)F)cc32)CC1,18.5 µM (active)
7,C[C@]1(c2nc3c(C(N)=O)cccc3[nH]2)CCCN1,inactive
8,CO[C@@H]1[C@H](N(C)C(=O)c2ccccc2)C[C@H]2O[C@]1(C)n1c3ccccc3c3c4c(c5c6ccccc6n2c5c31)C(=O)NC4,inactive
9,CCN(CC)CCCC(C)Nc1ccnc2cc(Cl)ccc12 (centres undefined),inactive
10,CS(=O)(=O)c1ccc(C(=O)Nc2ccc(Cl)c(-c3ccccn3)c2)c(Cl)c1,inactive
11,Cc1cn[nH]c1,inactive
12,COc1ccc(-c2ccc3c(N4CCOCC4)nc(N4C[C@@H](C)O[C@@H](C)C4)nc3n2)cc1CO,9.27 µM (active)
13,CN(C)c1ccc(C2Nc3ccc4ccccc4c3C3=C2C(=O)CC(C)(C)C3)cc1Br (centres undefined),inactive
14,NCCCC(N)(C(=O)O)C(F)F (centres undefined),inactive
15,COCC(=O)NCC=Cc1ccc2ncnc(Nc3ccc(Oc4ccc(C)nc4)c(C)c3)c2c1,16.5 µM (active)
16,NC(=O)c1ccc(I)c([N+](=O)[O-])c1,61.8 µM (active)
17,COc1cc2nccc(Oc3ccc(NC(=O)NC4CC4)c(Cl)c3)c2cc1C(N)=O,inactive
18,Nc1nc2[nH]cc(CCc3ccc(C(=O)N[C@@H](CCC(=O)O)C(=O)O)cc3)c2c(=O)[nH]1,inactive
19,Nc1nc2c(ncn2COCCO)c(=O)[nH]1,inactive
20,OC(CN1CCC(Cc2ccc(F)cc2)CC1)c1ccc(Cl)cc1 (centres undefined),inactive
21,CCOc1ccn(-c2ccc(F)cc2)c(=O)c1C(=O)Nc1ccc(Oc2ccnc(N)c2Cl)c(F)c1,inactive
22,O=NN(CCCl)C(=O)NCCCl,inactive
23,CC(C=CC1=C(C)CCCC1(C)C)=CC=CC(C)=CC(=O)O,inactive
24,CNCc1ccc(-c2[nH]c3cc(F)cc4c3c2CCNC4=O)cc1,inactive

# Assay: qHTS of pediatric cancer cell lines to identify multiple opportunities for drug repurposing: Confirmatory screen for SJ-GBM2 cells (AID 1347116); also: nearly all actives have a fitted effect of over 60% in size
# Conditions: SJ-GBM2 glioblastoma cells, viability; series mostly up to 45.9 µM
# How it was run: as §1
row,Structure (SMILES),Potency
1,NC(N)=NC(=O)c1nc(Cl)c(N)nc1N,inactive
2,COc1ccc(-c2oc3cc(OC)ccc3c2C(=O)c2ccc(C#N)cc2)cc1,inactive
3,O=C(c1cc(Cc2n[nH]c(=O)c3ccccc23)ccc1F)N1CCN(C(=O)C2CC2)CC1,inactive
4,CCC(C)n1ncn(-c2ccc(N3CCN(c4ccc(OC[C@H]5CO[C@](Cn6cncn6)(c6ccc(Cl)cc6Cl)O5)cc4)CC3)cc2)c1=O (some centres undefined),inactive
5,O=C(NOC[C@H](O)CO)c1ccc(F)c(F)c1Nc1ccc(I)cc1F,inactive
6,OC[C@H](Cc1ccccc1)Nc1nc(Oc2ccc3c(c2)CCC3)nc2c1ncn2Cc1ccc(-c2ccccc2)cc1,inactive
7,COc1cc(Nc2ncc3c(n2)-c2ccc(Cl)cc2C(c2c(F)cccc2OC)=NC3)ccc1C(=O)O,inactive
8,C[C@]1(c2nc3c(C(N)=O)cccc3[nH]2)CCCN1,inactive
9,CS(=O)(=O)c1ccc(C(=O)Nc2ccc(Cl)c(-c3ccccn3)c2)c(Cl)c1,inactive
10,Cc1cn[nH]c1,inactive
11,Cc1c(C)c2c(c(C)c1O)CCC(C)(COc1ccc(CC3SC(=O)NC3=O)cc1)O2 (centres undefined),inactive
12,COc1ccc(-c2ccc3c(N4CCOCC4)nc(N4C[C@@H](C)O[C@@H](C)C4)nc3n2)cc1CO,1.47 µM (active)
13,CN(C)c1ccc(C2Nc3ccc4ccccc4c3C3=C2C(=O)CC(C)(C)C3)cc1Br (centres undefined),8.27 µM (active)
14,NCCCC(N)(C(=O)O)C(F)F (centres undefined),inactive
15,COCC(=O)NCC=Cc1ccc2ncnc(Nc3ccc(Oc4ccc(C)nc4)c(C)c3)c2c1,inactive
16,NC(=O)c1ccc(I)c([N+](=O)[O-])c1,inactive
17,COc1cc2nccc(Oc3ccc(NC(=O)NC4CC4)c(Cl)c3)c2cc1C(N)=O,inactive
18,Oc1cccc(-c2nc(N3CCOCC3)c3oc4ncccc4c3n2)c1,2.93 µM (active)
19,Nc1nc2ccc(OC(F)(F)F)cc2s1,inactive
20,Nc1nc2c(ncn2COCCO)c(=O)[nH]1,inactive
21,OC(CN1CCC(Cc2ccc(F)cc2)CC1)c1ccc(Cl)cc1 (centres undefined),inactive
22,CCOc1ccn(-c2ccc(F)cc2)c(=O)c1C(=O)Nc1ccc(Oc2ccnc(N)c2Cl)c(F)c1,14.7 µM (active)
23,O=NN(CCCl)C(=O)NCCCl,inactive
24,CC(C=CC1=C(C)CCCC1(C)C)=CC=CC(C)=CC(=O)O,inactive
25,CNCc1ccc(-c2[nH]c3cc(F)cc4c3c2CCNC4=O)cc1,inactive
